Experimental data: the supplement of paper PMC6555819

What follows are sequences tested on VDR:RXRa (NR concentration 270 nM, RXRa partner concentration 90 nM) (assay: PBM binding z-score (relative to random genomic background probes); higher = stronger binding; sequences stand for … in GC…GCGATTGACAGCGTAGAATGAAGG).
Protocol: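 Protein-binding microarray (Agilent 4x180K custom design, double-stranded 60-nt probes: 5' GC cap, 34-nt variable region, 24-nt constant primer region; full probe sequence given). Purified or IVT nuclear receptor:RXRα heterodimers (3:1 NR:RXRα, mostly 270:90 nM) or homodimers were incubated for 1 h in PBS with 2% milk and no ligand, then detected with Alexa488 antibodies. Fluorescence from o1-orientation probes (~5 replicates averaged) was converted to z-scores against 500 random hg19 background probes. Variable regions are seed direct-repeat (DR0–DR5) sites, all their single-nucleotide variants and half-site ablations.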

CGTCCAAGGTGAAGGTCAGTGAAAGAGACTCGAA was tested. Which PBM binding z-score did it give?
The PBM binding z-score was 0.859.

For TCGAGTAGGTTAGGGACATTCAGAATGGCGTCGA, which PBM binding z-score is on record?
Its PBM binding z-score is -0.0636.

How did the PBM binding z-score turn out when CCGACTGGGGCAAAAGTTACCATACTCAGTACGA was run?
Its PBM binding z-score is -0.267.

How did the PBM binding z-score turn out when CGTACTGGGCCAAAAAGGTCATTGATGCCGATAA was run?
Its PBM binding z-score is 5.04.

For TCTGTTAGGTCAGTTGGTCAGCTAACGAGCTGCC, which PBM binding z-score is on record?
Its PBM binding z-score is 0.897.

How did the PBM binding z-score turn out when CCTAGCAAGCCAGGGTCACTCAAGCATTTCGCTT was run?
Its PBM binding z-score is 2.8.

Which PBM binding z-score does the source give for CGAACTAGGTCATTGACAGGACTGTGAATAGTAA here?
Its PBM binding z-score is 1.65.

How did the PBM binding z-score turn out when TCCGCTAGGTCAGTTGGTCAGCTAACGAGCTGCC was run?
Its PBM binding z-score is 0.232.

With TCATATAGGGAAAGGTGAAAGTCGAACGATATGA as the sequence, how does the PBM binding z-score read?
The PBM binding z-score was 0.965.

How did the PBM binding z-score turn out when ATCTCTAGGTAGGACTCAGTTCAGTGAAGAACGC was run?
The PBM binding z-score was 0.756.

How did the PBM binding z-score turn out when TCAGACAGGTGAAGGTAACTGAGGTACGCAGTCG was run?
The PBM binding z-score was 0.737.

For CGTCCAAGGTCAGAGAGGTTAGTGAATGCCGAGT, which PBM binding z-score is on record?
The PBM binding z-score was 5.8.

Which PBM binding z-score does the source give for TCAAGTAGGTTAGTCGGGGCATTCAGCCAACATA here?
Its PBM binding z-score is 2.43.

Which PBM binding z-score does the source give for GCTAGCAGGCCAATTGGGTCACTCAATGACGGGC here?
The PBM binding z-score was 0.89.

For CTCGAAAGTTCGGTTGAGGTGAGTATACGGATAA, which PBM binding z-score is on record?
The PBM binding z-score was 0.728.

For TCTAGTTGTTCACGGAGGTCACACACGACGGGTA, which PBM binding z-score is on record?
The PBM binding z-score was 4.1.

How did the PBM binding z-score turn out when TCATATAGGTAAATGTTAGGTGAAAGTCCGATCT was run?
Its PBM binding z-score is 1.23.

Which PBM binding z-score does the source give for CCGACTGGGGCAAGGTGACCATAACGCACAGCCA here?
Its PBM binding z-score is -0.586.

GCGACTGAGGCATCAGCAGGTTACCATAACTTAA was tested. Which PBM binding z-score did it give?
Its PBM binding z-score is -0.37.

For AATACAGCGTCATCGTAGGCCAGAGTACGCACAG, which PBM binding z-score is on record?
Its PBM binding z-score is -0.373.

For GATACAGGGTCAGCTAGAGGCCAGGGTATGGAAA, which PBM binding z-score is on record?
Its PBM binding z-score is 3.14.

How did the PBM binding z-score turn out when AGAACGAGGGCAATGAGTTGATAGAACGGGTGGC was run?
The PBM binding z-score was 5.04.

How did the PBM binding z-score turn out when CCAGACAGGTGAAGGGTAACTCAGTCTGGTACGC was run?
The PBM binding z-score was -0.111.

With CGTCCAAGGTCAGAGGTCAGTGAAGAGATGACGG as the sequence, how does the PBM binding z-score read?
Its PBM binding z-score is 5.16.

Which PBM binding z-score does the source give for TCTTGTAGATCAATAGAGGTTCAGAAAGTGCGCT here?
Its PBM binding z-score is 1.65.

For ACTAGTAGTTGAGACGAGGGCAACCGATAGGTTG, which PBM binding z-score is on record?
Its PBM binding z-score is 0.766.

How did the PBM binding z-score turn out when ATCGACAGGTCGACGAGGTGAGTATACACCGTTT was run?
Its PBM binding z-score is 2.85.

Which PBM binding z-score does the source give for CCTTACGGGTCAATGTTATAGCACGGGTGGTACG here?
The PBM binding z-score was 2.57.

For ACGAGTTGGTCAGCTGAGGTCACACACAATTCGG, which PBM binding z-score is on record?
Its PBM binding z-score is 4.62.

How did the PBM binding z-score turn out when CCTTACGGGTCAAGGTGATAGCACGGGTGGTACG was run?
The PBM binding z-score was 2.92.

CTCGAAAGGTCGGTTGAGGTGAGTACACGGATAA was tested. Which PBM binding z-score did it give?
The PBM binding z-score was 2.84.

For CCTACTGGGCAACGAAAGGTCATTGATTCAGTGA, which PBM binding z-score is on record?
Its PBM binding z-score is 3.7.

For CGTACTAGGTCAAGGACAGTGAATCTCCGCACGC, which PBM binding z-score is on record?
The PBM binding z-score was 1.33.

With TAGCCTAGCTCATGGGCCAGTATACCACGCGAAC as the sequence, how does the PBM binding z-score read?
The PBM binding z-score was -0.717.

How did the PBM binding z-score turn out when ACAGTCAGGTGAGTGAAGGTAACTCAGCTGGACG was run?
The PBM binding z-score was -0.663.

How did the PBM binding z-score turn out when GCAGACAGGTGAAACTCAGGTAACTCAGGGTGGC was run?
Its PBM binding z-score is -0.101.

For ACTAGCAGACCAAGTTTGGGTCACTCAAACAAAG, which PBM binding z-score is on record?
Its PBM binding z-score is 0.245.

For CCTGCTAGGTCAATGGTCAGCAAAAGCAGCTCGC, which PBM binding z-score is on record?
The PBM binding z-score was 0.941.

For CCTTACGGATCACTGACAGGTTATAGCATTTGGA, which PBM binding z-score is on record?
The PBM binding z-score was 0.456.

For ACTATTAGTTGACTTAGGGCAACTGATACGACGC, which PBM binding z-score is on record?
Its PBM binding z-score is 0.239.
